Test results as given in PubChem BioAssay (Tox21).
Records with an inconclusive call do not appear. Entries that show only a call come without a potency. Active and inactive are the calls of the source. Calls come from the whole dose curve; as a rule, active = well fitted cell-killing curve with a large enough effect in the repeat runs; inconclusive = weak or mixed curves, or effect the other way; inactive = flat fitted curve, though single readings scatter.

Test: qHTS assay to identify small molecule agonists of the constitutive androstane receptor (CAR) signaling pathway - cell viability counter screen (AID 1224836); note: nearly all actives have a fitted effect of over 45% in size
Conditions: HepG2-CYP2B6-hCAR viability, CellTiter-Fluor, 23 h, PK11195 added to every well; series mostly up to 92.4 µM
Outline: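 Double-stable HepG2 hepatoma cells (hCAR plus CYP2B6-2.2kb) are treated for 23 h at 37 C with test compounds in 15-point concentration series. PK11195 at 0.75 uM final is co-added. Cell viability is quantified by CellTiter-Fluor.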

**Q.** With `CCCC(=O)O[C@]1(C(=O)COC(=O)CC)CC[C@H]2[C@@H]3CCC4=CC(=O)CC[C@]4(C)[C@H]3[C@@H](O)C[C@@]21C` as the compound, how does the viability change, negative = cytotoxic read?
**A.** The viability change, negative = cytotoxic was 10.6% [at 19 µM] (inactive).

**Q.** Which Potency does the source give for `O=C(Nc1ccc([N+](=O)[O-])cc1)Nc1ccc([N+](=O)[O-])cc1` here?
**A.** The Potency was “inactive”.

**Q.** With `CCCCCCCC/C=C\CCCCCCCC(=O)OC(CO)CO` as the compound, how does the Potency read?
**A.** Its Potency is “inactive”.

**Q.** Which Potency does the source give for `Nc1nc(Cl)nc2c1ncn2[C@@H]1O[C@H](CO)[C@@H](O)[C@@H]1F` here?
**A.** The Potency was “inactive”.

**Q.** Which Potency does the source give for `OC(CCCN1CCCCC1)(c1ccccc1)c1ccccc1` here?
**A.** The Potency was “inactive”.

**Q.** With `CC(=O)[C@H]1CC[C@H]2[C@@H]3C=CC4=CC(=O)CC[C@@]4(C)[C@@H]3CC[C@]12C` as the compound, how does the Potency read?
**A.** Its Potency is “inactive”.

**Q.** With `CCN(Cc1cccc(S(=O)(=O)O)c1)c1ccc(C(=C2C=CC(=[N+](CC)Cc3cccc(S(=O)(=O)[O-])c3)C=C2)c2ccccc2)cc1` as the compound, how does the Potency read?
**A.** Its Potency is “inactive”.

**Q.** Which Potency does the source give for `C[N+]1(C)CCC(=C(c2ccccc2)c2ccccc2)CC1` here?
**A.** Its Potency is “inactive”.

**Q.** With `CCOC(=O)N1CCC(n2c(=O)[nH]c3cc(Cl)ccc32)CC1` as the compound, how does the Potency read?
**A.** The Potency was “inactive”.

**Q.** Which Potency does the source give for `CC(=O)OCC(=O)[C@H]1CC[C@H]2[C@@H]3CCC4=CC(=O)CC[C@]4(C)[C@H]3CC[C@]12C` here?
**A.** The Potency was “inactive”.

**Q.** Which Potency does the source give for `CN1Cc2cc(C(=O)N3CCC(C4CCNCC4)CC3)ccc2N[C@@H](CC(=O)O)C1=O` here?
**A.** Its Potency is “inactive”.

**Q.** For `CN(C)C(=O)Nc1ccc(Oc2ccc(Cl)cc2)cc1`, which Potency is on record?
**A.** Its Potency is “inactive”.

**Q.** With `Nc1ccc(S(=O)(=O)O)c(N)c1` as the compound, how does the Potency read?
**A.** The Potency was “inactive”.

**Q.** With `CCC(=O)Oc1ccc(/C(CC)=C(\CC)c2ccc(OC(=O)CC)cc2)cc1` as the compound, how does the Potency read?
**A.** The Potency was “inactive”.

**Q.** Which Potency does the source give for `CCCOC(=O)c1ccc(N)cc1` here?
**A.** Its Potency is “inactive”.

**Q.** Which Potency does the source give for `O=C(CCCCCCCCC#CI)Oc1ccccc1` here?
**A.** The Potency was “inactive”.
